About 540 (0.62%) of roughly 87,000 compounds were called active. The rule behind the calls is not given here. The sample as a whole holds a higher share of actives than the screen did. Results with a measured potency or affinity are listed apart.
test: MT1-MMP gene expression reporter suppression – cell-based, luciferase reporter, luminescence (AID 618); settings: MT1-MMP promoter luciferase reporter cells;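 note: actives suppress MT1-MMP promoter-driven transcription so potencies describe inhibitors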

Structure (SMILES) | outcome
c1cc(-c2noc(-c3ccc4c(c3)OCO4)n2)ccn1 | inactive
CCc1ccc2oc(-c3cc(N)cc(C)c3O)nc2c1 | inactive
NS(=O)(=O)c1ccc(CNC(=O)C2CCCCC2)cc1 | inactive
CCOC(=O)N1CCN(C(=O)c2ccccc2Oc2ccccc2)CC1 | inactive
N#Cc1ccc(C23CC4(C2)[C@H](CN(Cc2ccc(C(F)(F)F)cc2)[C@@H]4c2ccccc2)C3c2ccc(C(F)(F)F)cc2)cc1 (some centres undefined) | inactive
CCCCCSc1nc2c(cnn2-c2ccccc2)c(=O)[nH]1 | inactive
COc1ccc(-c2noc(-c3ccc4c(c3)OCO4)n2)cc1 | inactive
CCNc1nc(Oc2ccc(=O)[nH]n2)nc(N2CCOCC2)n1 | inactive
COc1ccc(-c2nsc3c(N4CCN(C(=O)c5ccco5)CC4)ncnc23)cc1 | inactive
C(=N\n1cnnc1)/c1ccc(OCc2cccc3ccccc23)cc1 | inactive
CC(C)(C)c1ccc(OCc2nc(-c3ccccn3)no2)c(Br)c1 | inactive
Cc1c(C(=O)OCCOC(C)C)[nH]c2c1C(=O)CC(c1ccco1)C2 (centres undefined) | active
COc1ccc(C(=O)Nn2c(SCC(=O)NC3CCCC3)nc3ccccc3c2=O)cc1 | inactive
Cn1c(SCc2ccon2)nc2ccccc2c1=O | inactive
CC[C@H]1CN2CCc3cc(OC)c(OC)cc3[C@@H]2C[C@@H]1C[C@H]1NCCc2cc(OC)c(OC)cc21 | active
CN=Cc1c(NC)nc2c(C)cccn2c1=O | inactive
Cn1c(-c2ccccc2)cnc1SCC(N)=O | inactive
CCOC(=O)c1nn(-c2ccc3c(c2)CCN3C(C)=O)cc1O | active
CN(C)c1nc(N)nc(-c2cccnc2)n1 | inactive
C=CCn1c(SCc2cc(=O)n3ccsc3n2)nc2scc(C3CC3)c2c1=O | inactive
CC(C)CC(=O)Nc1cc2nn(-c3ccccc3)nc2cc1Cl | inactive
CCc1ccc2oc(-c3cc(N)ccc3O)nc2c1 | active
COCCOC(=O)c1[nH]c2c(c1C)C(=O)CC(c1ccco1)C2 (centres undefined) | active
Cc1ccc(-c2c(C(=O)N3CCOCC3)oc(=O)c3ccccc23)cc1 | inactive
COc1ccc(OC)c(CNn2c(-c3cccc(C)c3)nc3ccccc3c2=O)c1 | inactive

Structure (SMILES) | outcome
CCCN(CCC)S(=O)(=O)c1ccc(NS(=O)(=O)c2ccc(F)cc2)cc1 | inactive
CCN1/C(=C/c2ccc3ccccc3[n+]2CC)C=Cc2ccccc21 | active
COc1ccccc1/C=N/n1c(C)nnc1-n1nc(C)cc1C | inactive
CC1=C(C)C(=O)N(c2ccc(C(=O)O)cc2)C1=O | inactive
O=C(O)c1cccc(NC(=O)C2CCCO2)c1 (centres undefined) | inactive
COc1ccc(C(=O)c2ccccc2)c(O)c1 | inactive
CCOCCOC(=O)c1[nH]c2c(c1C)C(=O)CC(c1ccc(N(C)C)cc1)C2 (centres undefined) | inactive
O=C(Nc1ccc(N2CCOCC2)cc1)c1cnsn1 | active
C=CCOc1cccc(C2C(C(=O)c3ccco3)=C(O)C(=O)N2CCN2CCOCC2)c1 (centres undefined) | inactive
O=c1c(Cl)c(NCCCO)cnn1-c1nc2ccccc2[nH]1 | inactive
COc1ccc(OCc2nc3ccccc3[nH]2)cc1 | inactive
O=c1/c(=C\c2cccn2-c2ccccc2)sc2nc3ccccc3n12 | inactive
COc1ccc(C(=O)N2CCc3cc(OC)c(OC)cc3C2)cc1OC | inactive
CN(C)c1ccc(C(=O)C(O)c2ccccc2)cc1 (centres undefined) | inactive
C/C(=C\C(=O)c1ccc(C)cc1)Nc1cccc(O)c1 | inactive
Cc1cccc(CSC2=NCCN2C(=O)c2ccco2)c1 | inactive
O=C1C/C(=C/NCc2ccccc2)C(=O)N1 | inactive
CCC(C)(C)n1nnnc1C(c1ccc2ncccc2c1)N1CCN2CCCC2C1 (centres undefined) | inactive
COc1ccc(-c2ccc(-c3noc(-c4ccc(OC)c(OC)c4)n3)c(OC)n2)cc1 | inactive
Nc1ccc2oc(-c3cccc4ccccc34)nc2c1 | inactive
CCCn1c(C)cc(-c2csc(N)n2)c1C | inactive
CCOC(=O)c1ccc(N=CC2=C(O)CC(c3ccco3)CC2=O)cc1 (centres undefined) | inactive
COc1ccc(NC(=O)N2CCCC2C(=O)NCc2ccc(F)cc2)cc1 (centres undefined) | inactive
COc1ccc(-c2nn(-c3ccccc3)cc2C(=O)N2CCOCC2)cc1 | inactive
CSc1ccc2c(c1)N(CCC1CCCCN1C)c1ccccc1S2 (centres undefined) | active

Structure (SMILES) | outcome
CCOC(=O)CC1=CC(C)(CC(=O)OCC)C(C#N)(C#N)C(N)=C1C#N (centres undefined) | inactive
CCOC(=O)C1=NN(c2ccc(Cl)cc2)C(c2ccccc2)CC1=O (centres undefined) | inactive
Nc1cccc(-c2nc3ccc(N)cc3s2)c1 | active
Cc1cc(C)nc(Sc2ccc3nnc(C(F)(F)C(F)(F)C(F)(F)F)n3n2)n1 | inactive
O=C(N1CCOCC1)N1CCN(c2ccccn2)CC1 | inactive
CN(C)c1ccc(/C=c2\sc3n(c2=O)CCCN=3)cc1 | active
c1ccc(-c2nc(-c3ccncc3)no2)cc1 | inactive
COCCNC(=O)C(c1cccs1)N(CCc1ccccc1)C(=O)Cn1nnc2ccccc21 (centres undefined) | inactive
Cc1nc2ccccc2c(=O)n1/N=C/c1ccc(N(C)C)cc1 | inactive
CCOc1ccc(Br)cc1S(=O)(=O)Nc1ccccc1N1CCOCC1 | inactive
Oc1ccc(F)cc1-c1cc(-c2ccc3c(c2)OCCO3)n[nH]1 | inactive
COc1ccc(C2C(C#N)=C(N)N3C(=C2C#N)Sc2ccccc23)cc1 (centres undefined) | inactive
O=C1CCCCCN1C(=O)c1cccc(C(=O)N2CCCCCC2=O)c1 | inactive
N#Cc1nn(-c2ccccc2)nc1N1CCCCC1 | inactive
CCc1cn([C@H]2C[C@H](O)[C@@H](CO)O2)c(=O)[nH]c1=O | inactive
O=C(NCCc1ccccc1)C1CC(c2ccccc2O)=NO1 (centres undefined) | inactive
Cc1oc2c(c1C(=O)c1ccccc1)C(=O)C(=O)c1ccccc1-2 | active
Cc1ccc(C(=O)NNC(=O)Cc2ccccc2)cc1 | inactive
CCOC(=O)CS(=O)(=O)c1nc(-c2ccccc2)cc(C(F)(F)F)n1 | inactive
Cn1c(C(=O)N2CCCC(C(=O)NCCc3ccccc3)C2)cc2sccc21 (centres undefined) | inactive
Cc1cc(N2CCCC2=O)cc(C)c1S(=O)(=O)NCCOc1ccc(C(C)(C)C)cc1 | inactive
COc1ccc(OC)c2sc(NC(=O)c3ccc(Br)s3)nc12 | inactive
CC(C(=O)NC(=O)NC1CCCCC1)N1CCN(c2ccccn2)CC1 (centres undefined) | inactive
O=c1cc(CSc2nnnn2-c2ccccc2)nc2nc[nH]n12 | inactive

Source: PubChem BioAssay AID618 (Sanford-Burnham Center for Chemical Genomics, 2007)
